Source: PubChem BioAssay (EPA / NIEHS)
Records with an inconclusive call do not appear. Calls of active or inactive are those of the source. The calls were made as follows, unless noted: active = hit-call score of the fitted dose curve at least 0.9, where 1 is the maximum; inconclusive = response in the unintended direction; inactive = score below 0.9.

Legend:
[1] = read-out: Intercellular Adhesion Molecule 1 (ICAM1), ICAM1 (gene 3383); experiment: BSK_3C_ICAM1: BioMAP Diversity Plus: 3C Assay for Intercellular Adhesion Molecule 1 (ICAM1) Biomarker Activity (AID 2283003; active = hit-call score of the fitted dose curve at least 0.9, where 1 is the maximum; inactive = score below 0.9); details: primary human endothelial cells (HUVEC); actives raise or lower the signal
Method in brief: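 HUVEC primary cells stimulated under 3C conditions; ICAM1 measured by ELISA 24 h after compound dosing. Curves fitted bidirectionally against the DMSO baseline. Overt cytotoxicity checked by SRB staining of parallel cultures.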

[2] = molecular target: human Retinoic Acid Receptor beta (RARb), RARB (gene 5915) (UniProt P10826); experiment: ATG_RARb_TRANS: Attagene TRANS-FACTORIAL HepG2 Assay for human Retinoic Acid Receptor beta (AID 2283004)
Sequence of human Retinoic Acid Receptor beta (RARb), RARB (gene 5915) (P10826 whole entry, looked up, the tested form may be a part): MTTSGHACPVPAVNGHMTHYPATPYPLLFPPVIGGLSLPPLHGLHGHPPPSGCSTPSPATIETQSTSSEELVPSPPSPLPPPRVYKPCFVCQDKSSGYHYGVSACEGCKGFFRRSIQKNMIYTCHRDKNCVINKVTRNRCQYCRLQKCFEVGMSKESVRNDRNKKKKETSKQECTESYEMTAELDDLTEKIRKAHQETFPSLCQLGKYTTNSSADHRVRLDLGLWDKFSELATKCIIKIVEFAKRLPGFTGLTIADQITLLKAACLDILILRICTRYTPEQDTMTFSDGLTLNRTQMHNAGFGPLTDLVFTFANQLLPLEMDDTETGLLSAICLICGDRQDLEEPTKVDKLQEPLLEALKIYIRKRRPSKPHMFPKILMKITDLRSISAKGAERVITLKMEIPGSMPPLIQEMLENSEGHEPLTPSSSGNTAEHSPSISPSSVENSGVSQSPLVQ
Method in brief: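 Induction of reporter mRNA from a chimeric RARb-Gal4 construct was measured by RT-PCR, FAM labelling, HpaI digestion and capillary electrophoresis. Measurements followed 24 h compound treatment of transiently transfected human HepG2 liver cells, with DMSO as baseline.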

[3] = molecular target: Peroxisome proliferator-activated receptor gamma (Homo sapiens) (UniProt P37231); experiment: ATG_PPARg_TRANS: Attagene TRANS-FACTORIAL HepG2 Assay for human Peroxisome Proliferator-activated Receptor-gamma (PPARg) (AID 2283007)
Sequence of Peroxisome proliferator-activated receptor gamma (Homo sapiens) (P37231 whole entry, looked up, the tested form may be a part): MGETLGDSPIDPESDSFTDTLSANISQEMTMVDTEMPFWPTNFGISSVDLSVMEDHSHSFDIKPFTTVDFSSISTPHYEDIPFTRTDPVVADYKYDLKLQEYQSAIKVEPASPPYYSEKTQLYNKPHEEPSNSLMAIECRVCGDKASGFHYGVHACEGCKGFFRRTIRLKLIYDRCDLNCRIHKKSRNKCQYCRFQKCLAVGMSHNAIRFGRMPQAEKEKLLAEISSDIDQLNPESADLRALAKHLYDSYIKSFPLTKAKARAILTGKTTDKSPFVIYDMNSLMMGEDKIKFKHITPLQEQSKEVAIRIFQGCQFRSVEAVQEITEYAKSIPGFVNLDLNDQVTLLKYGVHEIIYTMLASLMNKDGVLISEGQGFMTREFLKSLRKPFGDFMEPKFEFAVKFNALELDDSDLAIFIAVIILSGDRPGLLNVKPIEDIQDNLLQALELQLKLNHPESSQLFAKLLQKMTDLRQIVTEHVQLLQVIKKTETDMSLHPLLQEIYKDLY
Method in brief: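 Transient transfection of HepG2 with GAL4-UAS-driven reporter units; chemical dosing 24 h; total RNA → oligo(dT) RT → PCR with reporter primers → 6-FAM primer extension → HpaI digest 2 h 37 C → capillary electrophoresis. Positive direction vs DMSO.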

[4] = molecular target: human Retinoid X Receptor beta (RXRb), RXRB (gene 6257) (UniProt P28702); experiment: ATG_RXRb_TRANS: Attagene TRANS-FACTORIAL HepG2 Assay for human Retinoid X Receptor beta (RXRb) (AID 2283013)
Sequence of human Retinoid X Receptor beta (RXRb), RXRB (gene 6257) (P28702 whole entry, looked up, the tested form may be a part): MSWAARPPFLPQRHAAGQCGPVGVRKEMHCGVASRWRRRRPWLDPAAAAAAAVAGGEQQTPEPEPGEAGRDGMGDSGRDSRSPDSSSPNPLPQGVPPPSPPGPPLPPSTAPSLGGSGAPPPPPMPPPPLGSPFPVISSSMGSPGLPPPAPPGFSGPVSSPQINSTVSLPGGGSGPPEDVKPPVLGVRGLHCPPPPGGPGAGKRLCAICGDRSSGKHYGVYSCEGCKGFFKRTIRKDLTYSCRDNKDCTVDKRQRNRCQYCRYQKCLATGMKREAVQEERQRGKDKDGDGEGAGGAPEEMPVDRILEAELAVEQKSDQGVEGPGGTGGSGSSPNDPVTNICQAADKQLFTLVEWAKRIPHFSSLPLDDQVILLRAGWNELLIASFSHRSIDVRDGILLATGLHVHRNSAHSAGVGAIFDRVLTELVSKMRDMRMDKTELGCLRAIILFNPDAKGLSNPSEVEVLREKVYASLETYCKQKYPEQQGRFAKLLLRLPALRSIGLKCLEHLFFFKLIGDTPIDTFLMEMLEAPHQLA
Method in brief: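 HepG2 cells were transiently transfected with multiplexed GAL4-UAS reporters and a chimeric RXRb-Gal4 construct, then exposed for 24 h. Reporter mRNA was quantified by RT-PCR, FAM labeling, HpaI digestion and capillary electrophoresis; gain of signal was scored against DMSO.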

[5] = molecular target: human Thyroid Receptor alpha (THRa1), THRA (gene 7067) (UniProt P10827); experiment: ATG_THRa1_TRANS: Attagene TRANS-FACTORIAL HepG2 Assay for human Thyroid Receptor alpha (THRa1) (AID 2283014)
Sequence of human Thyroid Receptor alpha (THRa1), THRA (gene 7067) (P10827 whole entry, looked up, the tested form may be a part): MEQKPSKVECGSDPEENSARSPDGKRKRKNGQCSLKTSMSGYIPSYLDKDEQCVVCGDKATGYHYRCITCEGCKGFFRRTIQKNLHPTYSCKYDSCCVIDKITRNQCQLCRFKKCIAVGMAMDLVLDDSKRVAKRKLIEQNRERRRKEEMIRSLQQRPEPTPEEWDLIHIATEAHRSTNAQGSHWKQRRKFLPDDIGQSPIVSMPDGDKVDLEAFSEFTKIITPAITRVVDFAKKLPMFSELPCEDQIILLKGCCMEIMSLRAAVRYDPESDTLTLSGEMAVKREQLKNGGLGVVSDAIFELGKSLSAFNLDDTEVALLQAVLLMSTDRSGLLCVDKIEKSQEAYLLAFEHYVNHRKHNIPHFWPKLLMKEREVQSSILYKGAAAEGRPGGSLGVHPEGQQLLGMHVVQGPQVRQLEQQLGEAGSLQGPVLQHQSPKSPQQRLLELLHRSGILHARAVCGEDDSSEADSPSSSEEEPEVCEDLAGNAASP
Method in brief: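 Transcripts from GAL4-UAS-driven reporters, measured after 24 h compound exposure by RT-PCR plus capillary electrophoresis of 6-FAM-labeled fragments, were fitted for gain of signal relative to DMSO. Cells: transiently transfected HepG2 expressing NR-Gal4 chimeras.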

[6] = BSK_3C_Proliferation: Cell Proliferation Assessment in the BioMAP Diversity Plus: 3C Assay (AID 2283006; active = hit-call score of the fitted dose curve at least 0.9, where 1 is the maximum; inactive = score below 0.9;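 as to AC50: potency may reflect either rise or fall in cell number versus DMSO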); details: primary human endothelial cells (HUVEC)
Method in brief: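 Subconfluent HUVEC (3C system) cultured with chemical; relative cell number read at 48 h by sulforhodamine B total-protein staining (0.1% SRB after 10% TCA fixation, 560 nm). Bidirectional fit relative to DMSO.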

[7] = molecular target: Retinoic acid receptor RXR-alpha (Homo sapiens) (UniProt P19793); experiment: ATG_RXRa_TRANS: Attagene TRANS-FACTORIAL HepG2 Assay for human Retinoid X Receptor alpha (RXRa) (AID 2283012)
Sequence of Retinoic acid receptor RXR-alpha (Homo sapiens) (P19793 whole entry, looked up, the tested form may be a part): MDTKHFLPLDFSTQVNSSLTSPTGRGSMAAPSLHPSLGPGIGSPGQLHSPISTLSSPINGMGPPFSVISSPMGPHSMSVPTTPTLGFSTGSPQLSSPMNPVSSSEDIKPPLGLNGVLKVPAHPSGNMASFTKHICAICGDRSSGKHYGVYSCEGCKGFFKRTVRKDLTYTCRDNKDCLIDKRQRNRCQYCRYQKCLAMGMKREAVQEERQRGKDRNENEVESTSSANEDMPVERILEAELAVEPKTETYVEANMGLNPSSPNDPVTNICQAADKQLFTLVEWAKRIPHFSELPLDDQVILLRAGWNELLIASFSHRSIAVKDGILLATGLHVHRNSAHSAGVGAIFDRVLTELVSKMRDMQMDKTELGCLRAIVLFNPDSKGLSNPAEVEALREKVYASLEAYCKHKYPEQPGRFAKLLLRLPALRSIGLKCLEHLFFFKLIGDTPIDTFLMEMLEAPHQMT
Method in brief: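 HepG2 cells transiently transfected with GAL4-UAS reporter units and chimeric RXRa-Gal4 protein, treated 24 h. Reporter mRNA measured by RT-PCR, fluorescent labelling, HpaI digestion and capillary electrophoresis. Induction fitted against DMSO.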

[8] = molecular target: Retinoic acid receptor alpha (Homo sapiens) (UniProt P10276); experiment: ATG_RARa_TRANS: Attagene TRANS-FACTORIAL HepG2 Assay for human Retinoic Acid Receptor alpha (RARa) (AID 2283005)
Sequence of Retinoic acid receptor alpha (Homo sapiens) (P10276 whole entry, looked up, the tested form may be a part): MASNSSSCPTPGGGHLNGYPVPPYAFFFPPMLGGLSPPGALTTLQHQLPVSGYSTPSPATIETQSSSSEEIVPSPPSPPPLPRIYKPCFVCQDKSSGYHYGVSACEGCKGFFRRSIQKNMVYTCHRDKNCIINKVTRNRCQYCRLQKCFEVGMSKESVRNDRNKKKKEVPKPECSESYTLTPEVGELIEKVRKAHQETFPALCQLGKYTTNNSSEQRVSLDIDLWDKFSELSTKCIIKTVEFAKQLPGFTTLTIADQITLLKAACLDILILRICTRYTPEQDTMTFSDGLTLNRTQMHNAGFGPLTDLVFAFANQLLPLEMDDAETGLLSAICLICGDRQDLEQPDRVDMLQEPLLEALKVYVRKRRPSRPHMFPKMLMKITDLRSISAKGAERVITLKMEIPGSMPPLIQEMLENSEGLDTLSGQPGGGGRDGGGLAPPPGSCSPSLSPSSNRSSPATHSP
Method in brief: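 HepG2 cells transiently transfected with multiple reporter units expressing chimeric RARα-GAL4 fusion, with GAL4-UAS-driven reporters. After 24 h compound exposure, reporter mRNA induction quantified by RT-PCR and capillary electrophoresis with fluorescent labeling; gain-of-signal fitted relative to DMSO control.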

[9] = molecular target: human Retinoic Acid Receptor gamma (RARg), RARG (gene 5916) (UniProt P13631); experiment: ATG_RARg_TRANS: Attagene TRANS-FACTORIAL HepG2 Assay for human Retinoic Acid Receptor gamma (RARg) (AID 2283009)
Sequence of human Retinoic Acid Receptor gamma (RARg), RARG (gene 5916) (P13631 whole entry, looked up, the tested form may be a part): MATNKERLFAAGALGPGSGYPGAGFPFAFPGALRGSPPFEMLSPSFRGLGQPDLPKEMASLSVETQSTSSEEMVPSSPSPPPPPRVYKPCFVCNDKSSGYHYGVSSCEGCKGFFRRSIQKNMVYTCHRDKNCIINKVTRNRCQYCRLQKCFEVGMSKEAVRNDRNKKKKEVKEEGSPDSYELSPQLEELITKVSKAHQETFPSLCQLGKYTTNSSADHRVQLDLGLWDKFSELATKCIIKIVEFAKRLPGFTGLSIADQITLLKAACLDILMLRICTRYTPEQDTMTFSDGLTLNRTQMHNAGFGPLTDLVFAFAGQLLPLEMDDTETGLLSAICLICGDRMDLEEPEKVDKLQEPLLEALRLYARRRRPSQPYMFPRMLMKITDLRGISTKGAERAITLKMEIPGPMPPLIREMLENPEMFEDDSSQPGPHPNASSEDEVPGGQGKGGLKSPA
Method in brief: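 HepG2 transiently transfected with GAL4-UAS reporter units and chimeric NR-Gal4 constructs; 24 h compound exposure. Reporter mRNA quantified by RT-PCR, FAM labeling, HpaI digestion and capillary electrophoresis; gain-of-signal versus DMSO.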

[10] = molecular target: Nuclear receptor subfamily 1 group I member 2 (Homo sapiens) (UniProt O75469); experiment: ATG_PXR_TRANS: Attagene TRANS-FACTORIAL HepG2 Assay for human Pregnane X Receptor (PXR) (AID 2283008)
Sequence of Nuclear receptor subfamily 1 group I member 2 (Homo sapiens) (O75469 whole entry, looked up, the tested form may be a part): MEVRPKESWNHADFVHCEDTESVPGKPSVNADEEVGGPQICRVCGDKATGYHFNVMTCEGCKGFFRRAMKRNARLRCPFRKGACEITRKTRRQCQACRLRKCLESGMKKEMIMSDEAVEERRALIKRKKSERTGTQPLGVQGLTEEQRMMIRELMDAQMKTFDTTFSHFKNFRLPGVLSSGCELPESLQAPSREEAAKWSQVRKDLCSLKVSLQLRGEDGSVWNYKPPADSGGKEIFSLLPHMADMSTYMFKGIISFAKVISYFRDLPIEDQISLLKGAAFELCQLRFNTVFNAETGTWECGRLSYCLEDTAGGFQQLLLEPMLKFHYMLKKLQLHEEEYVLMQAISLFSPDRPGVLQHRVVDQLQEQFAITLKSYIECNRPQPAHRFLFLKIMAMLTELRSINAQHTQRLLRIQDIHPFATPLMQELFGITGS
Method in brief: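 Read-out is fluorescence of labelled reporter cDNA fragments separated by capillary electrophoresis after RT-PCR and HpaI digestion. Source: HepG2 cells carrying PXR-GAL4/UAS reporter constructs, treated 24 h; activity fitted upward relative to DMSO.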

Measured: AC50

O=C(O)c1cccc(Oc2ccccc2)c1
active: [3] 59.8 µM
inactive: [1] | [2] | [4] | [5]

CCCCC(CC)COC(=O)CCCCCCCCC(=O)OCC(CC)CCCC (configuration not stated)
inactive: [1] | [6] | [3] | [7] | [4]

CCCCC(CC)COC(=O)c1ccc(C(=O)OCC(CC)CCCC)cc1 (configuration not stated)
active: [4] 49.7 µM
inactive: [1] | [8] | [9] | [5]

CC[C@H]1OC(=O)[C@H](C)[C@@H](O[C@H]2C[C@@](C)(OC)[C@@H](O)[C@H](C)O2)[C@H](C)[C@@H](O[C@@H]2O[C@H](C)C[C@H](N(C)C)[C@H]2O)[C@](C)(O)C[C@@H](C)C(=O)[C@H](C)[C@@H](O)[C@]1(C)O
inactive: [1] | [8] | [6] | [10] | [4] | [5]

Nc1ccc(Nc2ccccc2)cc1
inactive: [1] | [2] | [3] | [7]

CC(C)=CCC/C(C)=C\CO
active: [3] 36.5 µM
inactive: [1] | [6] | [7]

O=P(OC(CCl)CCl)(OC(CCl)CCl)OC(CCl)CCl
active: [6] 10.6 µM | [4] 26 µM
inactive: [1] | [3] | [9] | [5]

O=C(NS(=O)(=O)/C=C/c1ccccc1)c1ccc(F)cc1Cl
inactive: [1] | [7] | [4] | [5]
active: [6] 6.4 µM | [3] 22.3 µM | [10] 16.2 µM

CCOC(=O)CC(CC(=O)OCC)(OC(C)=O)C(=O)OCC
active: [3] 52.3 µM
inactive: [1] | [8] | [6] | [10] | [7] | [4] | [5]

Fc1ccccc1[C@@H](F)COC1CCC(Nc2ncnc3[nH]ncc23)CC1 (some centres not stated)
active: [6] 29.3 µM
inactive: [1] | [3]

O=C(O)c1cc(N=Nc2ccc(S(=O)(=O)Nc3ccccn3)cc2)ccc1O
active: [3] 57.4 µM
inactive: [1] | [6] | [7] | [4]

Cc1ccc(N)cc1O
inactive: [1] | [2] | [4]

CC(O)CN(CCN(CC(C)O)CC(C)O)CC(C)O (configuration not stated)
inactive: [1] | [2] | [7] | [4]

Clc1nc(Cl)c(Cl)c(Cl)c1Cl
inactive: [1] | [2] | [9] | [4]
active: [3] 3.02 µM

CCCN(C1CCN(C(=O)C2CCNCC2)CC1)[C@@H]1CCc2ccc(OC)cc2C1
inactive: [1] | [6] | [10] | [9] | [7] | [4] | [5]
active: [3] 100 µM

NC(=O)NO
inactive: [1] | [8]

CC(C)c1cccc(C(C)C)c1N1C(=O)c2ccc(O)cc2C1=O
inactive: [1] | [8] | [3] | [9] | [7] | [4]
active: [6] 3.32 µM

O=C(O)CC(O)C(=O)O (configuration not stated)
inactive: [1] | [2] | [10] | [9] | [7]

CCCCCCCCCCCCCCCO
active: [6] 14.7 µM | [4] 27.5 µM
inactive: [1] | [3] | [7]

C1N2CN3CN1CN(C2)C3
inactive: [1] | [8] | [6] | [3] | [7] | [4] | [5]

COC(=O)c1c(Cl)c(Cl)c(C(=O)OC)c(Cl)c1Cl
active: [6] 14.6 µM | [3] 35.9 µM | [4] 30.8 µM
inactive: [1] | [10] | [7]

O=C1CCC(N2C(=O)c3ccccc3C2=O)C(=O)N1 (configuration not stated)
inactive: [1] | [3] | [5]

O=c1[nH]c2ccc(S(=O)CCN3CCC(Cc4ccc(F)cc4)CC3)cc2o1 (configuration not stated)
inactive: [1] | [9] | [7]
active: [3] 7.65 µM
